Results filed as inconclusive are left out. Where a call stands in place of a potency, no number is given. Values without a mark were called inactive. Activity calls are given as the source filed them. Unless noted, calls come from the whole dose curve; as a rule, active = well fitted curve in the direction sought with a large enough effect in the repeat runs; inconclusive = weak or mixed curves; inactive = no such curve, though single readings can be large; an effect the other way counts as inactive or inconclusive.
Tests used:
[1] = qHTS assay to identify small molecule antagonists of the thyroid receptor (TR) signaling pathway - cell viability counter screen (AID 743064); note: nearly all actives have a fitted effect of over 50% in size
Method in brief: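 GH3.TRE-Luc rat pituitary cells carrying a TRE-luciferase reporter were treated with compound plus 1 nM T3 (final) for 23.5 h at 37 °C. Viability was then read in the same wells by CellTiter-Fluor fluorescence after a further 30 min.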

[2] = qHTS assay to identify small molecule antagonists of the thyroid receptor (TR) signaling pathway (AID 743065); note: nearly all actives have a fitted effect of over 55% in size
Method in brief: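 Antagonism measured as loss of luciferase signal in GH3 cells stably carrying a TRE-luciferase reporter, co-treated with compound and T3 (1 nM final) for 23.5 h at 37 C. Viability was read in the same well by CellTiter-Fluor.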

[3] = system: thyroid hormone receptor (rat, GH3 cells); assay: qHTS assay to identify small molecule agonists of the thyroid receptor (TR) signaling pathway (AID 743066; calls by dose curve)
[4] = qHTS assay to identify small molecule antagonists of the estrogen receptor alpha (ER-alpha) signaling pathway - cell viability counter screen (AID 743074; calls by dose curve;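 note: HEK293 cells carrying ER-alpha-UAS-bla reporter stimulated with 17beta-estradiol; nearly all actives have a fitted effect of over 45% in size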)
[5] = target: Estrogen receptor (Homo sapiens) (UniProt P03372); assay: qHTS assay to identify small molecule agonists of the estrogen receptor alpha (ER-alpha) signaling pathway (AID 743075; calls by dose curve)
[6] = qHTS assay to identify small molecule antagonists of the estrogen receptor alpha (ER-alpha) signaling pathway using the BG1 cell line (AID 743080; calls by dose curve;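 note: BG1 cells stimulated with 17beta-estradiol alongside compound; nearly all actives have a fitted effect of over 25% in size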)
Method in brief: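 BG1-Luc-4E2 cells (endogenous full-length ER-alpha, 4xERE luciferase) hormone-starved 5 days in charcoal-stripped FBS, plated 4,000/well for 24 h, then compound plus 17beta-estradiol for 21.5 h at 37 C; ONE-Glo luminescence read.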

[7] = qHTS assay to identify small molecule antagonists of the estrogen receptor alpha (ER-alpha) signaling pathway using the BG1 cell line - cell viability counter screen (AID 743081);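 note: compound given together with 17beta-estradiol as the ER stimulus; nearly all actives have a fitted effect of over 45% in size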
Aromatase (Homo sapiens) = Aromatase (Homo sapiens) (UniProt P11511); assay: qHTS assay to identify aromatase inhibitors (AID 743083); note: nearly all actives have a fitted effect of over 55% in size
[8] = qHTS assay to identify aromatase inhibitors - cell viability counter screen (AID 743084);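 note: cells stimulated with testosterone during compound exposure; nearly all actives have a fitted effect of over 55% in size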
[9] = target: Aryl hydrocarbon receptor (Homo sapiens) (UniProt P35869); assay: qHTS assay to identify small molecule that activate the aryl hydrocarbon receptor (AhR) signaling pathway (AID 743085); note: nearly all actives have a fitted effect of over 15% in size; note: potency is the fitted concentration of half-maximal effect;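 for activation: HG2L7.5c1 human HepG2 liver cells with stably integrated DRE-driven firefly reporter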
Method in brief: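 HepG2 cells (HG2L7.5c1) stably carrying a firefly luciferase reporter driven by 20 dioxin responsive elements were exposed to compound for 24 h at 37C after a 5 h settling period; luminescence rise (ONE-Glo) indicated activation.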

[10] = qHTS assay to identify small molecule that activate the aryl hydrocarbon receptor (AhR) signaling pathway - cell viability counter screen (AID 743086);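 note: HepG2 liver cells carrying the AhR DRE luciferase reporter; nearly all actives have a fitted effect of over 45% in size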
Method in brief: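 Cytotoxicity counter screen: CellTiter-Fluor signal (30 min, 37 C) in 4000 HepG2 cells/well carrying the DRE-luciferase reporter, following 24 h compound exposure at 37 C.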

[11] = target: Peroxisome proliferator-activated receptor gamma (Homo sapiens) (UniProt P37231); assay: qHTS assay to identify small molecule agonists of the peroxisome proliferator-activated receptor gamma (PPARg) signaling pathway (AID 743094; active = well fitted activation curve with a large enough effect in the signal ratio in the repeat runs, not every such curve was filed as active; the % refers to the signal ratio)
Method in brief: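 GeneBLAzer PPARg UAS-bla HEK293H cells were plated, rested 5 h, then exposed to compounds for 17 h at 37C. Beta-lactamase activity was read by LiveBLAzer B/G FRET substrate fluorescence after 1 h at room temperature.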

[12] = qHTS assay to identify small molecule phospholipidosis (PLD) inducers (AID 1259344; active = well fitted curve in the direction sought with a large enough effect; an effect the other way counts as inactive or inconclusive)
Method in brief: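 Fluorescent phospholipid staining (LipidTOX Red) measured by automated microscopy in fixed HepG2 cells after 24 h treatment; nuclei counterstained with Hoechst 33342; amiodarone as reference inducer.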

[13] = target: Nuclear receptor subfamily 1 group I member 2 (Rattus norvegicus) (UniProt Q9R1A7); assay: Rat pregnane X receptor (rPXR) activation by small molecules, qHTS assay (AID 1346983); settings: rPXR luciferase reporter cells, One-Glo luminescence, 24 h; max activation: active compounds read high; note: nearly all actives have a fitted effect of over 20% in size; note: potency is the fitted concentration of half-maximal effect
Method in brief: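 Luminescent readout (One-Glo luciferase, 30 min room temperature) followed 24 hr compound treatment at 37 C of rPXR cells plated 2,000 per well and preincubated 5hr; qHTS format with compounds delivered in DMSO.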

[14] = target: Nuclear receptor subfamily 1 group I member 2 (Homo sapiens) (UniProt O75469); assay: CYP3A4 induction through human pregnane X receptor (PXR) by small molecules, qHTS assay (AID 1346984); note: nearly all actives have a fitted effect of over 40% in size
Method in brief: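 DPX-2 HepG2 cells carrying a PXR response element and CYP3A4-promoter luciferase construct, treated with compounds 24 hr at 37C. Then P450-Glo CYP3A4 Luciferin-IPA substrate (3uM final) for 3 hr at 37C, One-Glo added, luminescence read.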

[15] = target: Nuclear receptor subfamily 1 group I member 2 (Homo sapiens) (UniProt O75469); assay: Human pregnane X receptor (PXR) activation by small molecules, qHTS assay (AID 1346985); note: nearly all actives have a fitted effect of over 40% in size
Method in brief: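 DPX-2 cells (HepG2 co-transfected with a PXR response element and a CYP3A4-promoter luciferase construct) were seeded at 2,000 per well, rested 5 hr at 37C, then exposed to DMSO-dissolved compounds for 24 hr. Activation was read as luciferase luminescence.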

[16] = target: Estrogen receptor (Homo sapiens) (UniProt P03372); assay: qHTS assay to identify small molecule agonists of the estrogen receptor alpha (ER-alpha) signaling pathway using the BG1 cell line (AID 743079); settings: BG1Luc4E2 cells, ERE-luciferase agonist, 22 h; activation: at 70.3 µM (top of the series); note: nearly all actives have a fitted effect of over 20% in size; note: potency is the fitted concentration of half-maximal effect
[17] = target: Estrogen receptor (Homo sapiens) (UniProt P03372); assay: qHTS assay to identify small molecule antagonists of the estrogen receptor alpha (ER-alpha) signaling pathway (AID 743069; active = well fitted curve in the direction sought with a large enough effect in the signal ratio in the repeat runs, not every such curve was filed as active; the % refers to the signal ratio)
Method in brief: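 Compound effects are measured against 17beta-estradiol stimulation in HEK293 cells with a UAS-controlled beta-lactamase reporter for ER-alpha. Exposure lasts 18 hr at 37C; LiveBLAzer B/G FRET substrate follows for 2 hr at room temperature.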

Chain of Nuclear receptor subfamily 1 group I member 2 (Rattus norvegicus) (Q9R1A7 whole entry, looked up): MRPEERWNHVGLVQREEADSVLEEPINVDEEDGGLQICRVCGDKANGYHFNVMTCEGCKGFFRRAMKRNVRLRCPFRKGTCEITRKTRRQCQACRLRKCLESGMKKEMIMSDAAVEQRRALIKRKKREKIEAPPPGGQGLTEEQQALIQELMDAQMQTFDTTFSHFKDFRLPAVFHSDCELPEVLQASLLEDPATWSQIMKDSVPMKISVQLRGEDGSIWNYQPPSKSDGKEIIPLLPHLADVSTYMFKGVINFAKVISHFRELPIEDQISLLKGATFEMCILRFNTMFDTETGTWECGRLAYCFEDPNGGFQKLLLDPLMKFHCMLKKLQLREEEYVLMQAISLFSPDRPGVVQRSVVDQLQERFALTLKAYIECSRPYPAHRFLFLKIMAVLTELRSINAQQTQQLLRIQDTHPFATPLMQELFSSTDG
Chain of Aryl hydrocarbon receptor (Homo sapiens) (P35869 whole entry, looked up): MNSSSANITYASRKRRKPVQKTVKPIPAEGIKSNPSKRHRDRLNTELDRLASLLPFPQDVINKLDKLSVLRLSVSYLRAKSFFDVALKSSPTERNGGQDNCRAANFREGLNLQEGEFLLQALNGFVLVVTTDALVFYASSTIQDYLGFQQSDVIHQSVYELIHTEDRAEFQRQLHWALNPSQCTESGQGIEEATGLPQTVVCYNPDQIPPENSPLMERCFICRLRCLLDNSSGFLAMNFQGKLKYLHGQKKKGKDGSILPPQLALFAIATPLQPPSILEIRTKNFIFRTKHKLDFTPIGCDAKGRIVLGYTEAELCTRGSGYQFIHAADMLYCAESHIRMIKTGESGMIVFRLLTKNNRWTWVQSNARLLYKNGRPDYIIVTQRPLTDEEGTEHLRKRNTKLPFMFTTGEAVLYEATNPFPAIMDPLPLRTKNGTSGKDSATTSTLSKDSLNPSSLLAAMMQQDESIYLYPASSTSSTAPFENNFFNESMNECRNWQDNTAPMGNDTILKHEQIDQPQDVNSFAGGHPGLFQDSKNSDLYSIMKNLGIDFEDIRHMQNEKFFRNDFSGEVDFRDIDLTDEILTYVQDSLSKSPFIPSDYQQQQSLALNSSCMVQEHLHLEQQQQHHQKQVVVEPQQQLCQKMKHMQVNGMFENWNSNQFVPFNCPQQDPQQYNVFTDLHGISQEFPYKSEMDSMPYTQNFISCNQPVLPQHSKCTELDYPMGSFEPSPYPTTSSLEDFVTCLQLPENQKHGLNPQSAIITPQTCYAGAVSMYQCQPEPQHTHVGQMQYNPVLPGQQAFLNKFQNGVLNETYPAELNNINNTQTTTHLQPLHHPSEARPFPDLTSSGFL
Chain of Aromatase (Homo sapiens) (P11511 whole entry, looked up): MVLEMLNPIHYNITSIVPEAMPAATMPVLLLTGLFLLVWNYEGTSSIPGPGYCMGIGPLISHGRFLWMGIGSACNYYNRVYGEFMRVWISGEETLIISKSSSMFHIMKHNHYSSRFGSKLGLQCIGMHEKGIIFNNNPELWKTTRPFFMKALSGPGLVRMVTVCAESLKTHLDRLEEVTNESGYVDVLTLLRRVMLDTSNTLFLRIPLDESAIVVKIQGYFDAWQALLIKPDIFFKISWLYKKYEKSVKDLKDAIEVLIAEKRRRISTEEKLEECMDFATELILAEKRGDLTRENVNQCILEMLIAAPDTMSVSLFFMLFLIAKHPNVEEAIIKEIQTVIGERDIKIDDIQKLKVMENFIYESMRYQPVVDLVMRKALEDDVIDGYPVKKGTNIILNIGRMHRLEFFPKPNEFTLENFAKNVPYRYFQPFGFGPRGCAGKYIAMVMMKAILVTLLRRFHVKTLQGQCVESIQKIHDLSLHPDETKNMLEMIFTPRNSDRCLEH
Chain of Peroxisome proliferator-activated receptor gamma (Homo sapiens) (P37231 whole entry, looked up): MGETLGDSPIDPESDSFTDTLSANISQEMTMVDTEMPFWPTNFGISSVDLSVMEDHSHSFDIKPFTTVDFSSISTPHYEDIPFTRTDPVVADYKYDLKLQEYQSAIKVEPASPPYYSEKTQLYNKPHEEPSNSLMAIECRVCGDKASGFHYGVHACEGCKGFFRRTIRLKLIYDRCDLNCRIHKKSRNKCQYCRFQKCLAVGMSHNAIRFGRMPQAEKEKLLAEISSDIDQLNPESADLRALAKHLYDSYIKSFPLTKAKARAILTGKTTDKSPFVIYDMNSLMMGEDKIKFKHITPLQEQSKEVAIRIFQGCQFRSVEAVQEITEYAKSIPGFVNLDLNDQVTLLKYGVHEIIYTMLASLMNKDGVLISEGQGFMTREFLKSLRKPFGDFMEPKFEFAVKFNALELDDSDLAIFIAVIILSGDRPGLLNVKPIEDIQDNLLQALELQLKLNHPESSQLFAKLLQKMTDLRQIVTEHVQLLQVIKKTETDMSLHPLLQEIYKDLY
Chain of Estrogen receptor (Homo sapiens) (P03372 whole entry, looked up): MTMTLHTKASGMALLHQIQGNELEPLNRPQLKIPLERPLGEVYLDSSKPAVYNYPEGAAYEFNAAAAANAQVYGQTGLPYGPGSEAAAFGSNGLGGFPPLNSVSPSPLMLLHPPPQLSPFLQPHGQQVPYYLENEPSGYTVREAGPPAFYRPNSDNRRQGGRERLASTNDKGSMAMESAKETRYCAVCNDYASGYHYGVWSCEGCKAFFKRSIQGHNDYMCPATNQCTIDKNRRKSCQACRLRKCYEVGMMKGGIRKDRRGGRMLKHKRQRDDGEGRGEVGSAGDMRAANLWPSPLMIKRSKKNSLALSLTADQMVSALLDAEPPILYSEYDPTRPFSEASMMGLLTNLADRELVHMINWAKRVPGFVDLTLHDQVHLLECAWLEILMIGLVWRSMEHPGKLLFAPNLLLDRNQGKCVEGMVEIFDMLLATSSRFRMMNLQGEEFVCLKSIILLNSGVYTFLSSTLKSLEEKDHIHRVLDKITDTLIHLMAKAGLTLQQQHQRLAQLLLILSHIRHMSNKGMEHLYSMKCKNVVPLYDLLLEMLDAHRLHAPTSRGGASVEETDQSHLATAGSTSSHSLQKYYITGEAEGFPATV

Row | Structure (SMILES) | Potency [1] | Potency [2] | Potency [3] | Potency [4] | Potency [5] | Potency [6] | Potency [7] | Potency (Aromatase (Homo sapiens)) | Potency [8] | Potency [9] | Potency [10] | Potency [11] | Potency [12] | max activation [13] | Potency [14] | Potency [15] | Potency [16] | Potency [13] | Potency [17]
1 | CC(C)(CO)[C@@H](O)C(=O)NCCCC(=O)O | inactive | inactive | inactive | inactive | inactive | inactive | inactive | inactive | inactive | inactive | inactive | inactive | inactive | -8.61% | inactive | inactive |  |  | 
2 | [O]=[Bi][O][Bi]=[O] | inactive | inactive | inactive | inactive |  |  | inactive | inactive | inactive | inactive | inactive |  | inactive | -2.85% | inactive | inactive |  |  | 
3 | C[C@@H]1C[C@H]2[C@@H]3CCC4=CC(=O)C=C[C@]4(C)[C@@]3(F)[C@@H](O)C[C@]2(C)[C@@]1(O)C(=O)COC(=O)c1cccc(S(=O)(=O)O)c1 | inactive | inactive | inactive | inactive | inactive |  | inactive | inactive | inactive |  | inactive | inactive | inactive |  | inactive | inactive | 15 µM (active) | 10 µM (active) | 
4 | CO[C@@]1(NC(=O)C2SC(=C(C(N)=O)C(=O)O)S2)C(=O)N2C(C(=O)O)=C(CSc3nnnn3C)CS[C@@H]21 (stereo partly drawn) | inactive | inactive | inactive | inactive |  |  | inactive | inactive | inactive | inactive | inactive | inactive | inactive | -1.7% | inactive | inactive |  |  | 
5 | O=C(NNCNNC(=O)c1ccncc1)c1ccncc1 | inactive | inactive | inactive | inactive |  |  | inactive | inactive | inactive | 4.73 µM (active) | inactive | inactive | inactive | -3.41% | inactive | inactive |  |  | 
6 | CCCCCCCCCCCCCCCCCCCCCCO | inactive | inactive | inactive | inactive |  |  | inactive | inactive | inactive | inactive | inactive | inactive | inactive | -1.89% | inactive | inactive |  |  | 
7 | CCCCC/C=C\CCC(=O)N[C@H]1[C@H](Oc2c3cc4cc2Oc2ccc(cc2Cl)[C@@H](O[C@@H]2O[C@H](CO)[C@@H](O)[C@H](O)[C@H]2NC(C)=O)[C@@H]2NC(=O)[C@H](NC(=O)[C@@H]4NC(=O)[C@H]4NC(=O)[C@@H](Cc5ccc(c(Cl)c5)O3)NC(=O)[C@H](N)c3ccc(O)c(c3)Oc3cc(O)cc4c3)c3ccc(O)c(c3)-c3c(O[C@H]4O[C@H](CO)[C@@H](O)[C@H](O)[C@@H]4O)cc(O)cc3[C@@H](C(=O)O)NC2=O)O[C@H](CO)[C@@H](O)[C@@H]1O | inactive |  | inactive | inactive | inactive | inactive |  | inactive | inactive | inactive | inactive | inactive | inactive | 0.769% | inactive | inactive | inactive |  | inactive
8 | CCCCCCCCCCCCCCCC(=O)OC[C@@H](O)[C@H]1OC[C@H](O)[C@H]1O | inactive |  |  |  | inactive | inactive | inactive | inactive | inactive | inactive | inactive | inactive | inactive | 2.9% | inactive | inactive | inactive |  | inactive
9 | CC1C(=O)CC2C3(C)CCC2(C(C)C(=O)O)C(=O)C13 (stereo not drawn) | inactive |  |  | inactive | inactive | inactive | inactive | inactive | inactive | inactive | inactive | inactive | inactive | 0.0537% | inactive | inactive | inactive |  | inactive
